M1 antag = human M1 muscarinic receptor antagonists, primary screen, CHO-K1 cells, Fluo-8 calcium fluorescence, 1536-well; Muscarinic acetylcholine receptor M1 (Homo sapiens), P11229; inhibition, % at 3 µM; CHO-K1 hM1, ACh EC80 antagonist; hit rate 1.3% among 360,000; AID 588852, 2011;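 active means percent inhibition above its own plate's cutoff, namely the mean of that plate's compound wells plus 3 SD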;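 further: peak over basal fluorescence ratio during 140 s after agonist addition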
Target sequence (P11229 whole entry, looked up): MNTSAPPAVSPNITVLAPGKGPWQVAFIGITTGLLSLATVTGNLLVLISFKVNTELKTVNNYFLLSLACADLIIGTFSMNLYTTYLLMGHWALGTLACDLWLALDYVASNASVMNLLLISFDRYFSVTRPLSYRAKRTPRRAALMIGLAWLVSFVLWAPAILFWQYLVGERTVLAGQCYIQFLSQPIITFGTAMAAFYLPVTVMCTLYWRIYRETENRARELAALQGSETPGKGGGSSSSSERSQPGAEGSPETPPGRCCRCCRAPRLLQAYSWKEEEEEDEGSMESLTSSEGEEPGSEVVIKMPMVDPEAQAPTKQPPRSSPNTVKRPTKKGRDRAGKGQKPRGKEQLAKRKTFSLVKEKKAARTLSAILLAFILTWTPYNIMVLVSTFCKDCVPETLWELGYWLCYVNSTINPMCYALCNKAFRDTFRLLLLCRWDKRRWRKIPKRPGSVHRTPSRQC
CHRM1 agonist = human M1 muscarinic receptor agonists, primary screen, Fluo-8 calcium fluorescence, CHO-K1 cells, HTS; Muscarinic acetylcholine receptor M1 (Homo sapiens), P11229; CHO-K1 hM1, agonist mode; 0% DMSO, 100% acetylcholine EC100; activation, % at 3 µM; hit rate 0.33% among 360,000;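 active means activation above the run's mean compound activation plus 3 SD, cut at about 16% in these data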;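 further: peak over basal fluorescence ratio within a 140 s kinetic read after compound addition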
CHO-K1 Ca antag = nonselective inhibitor or artifact in parental CHO-K1 cells. AID 602250. ATP-induced calcium, Fluo-8 fluorescence. inhibition, % at 3 µM. hit rate 0.6% among 360,000;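 active means inhibition above a per-plate cutoff, the plate's mean sample inhibition plus 3 SD, cut at about 24% in these data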
M1 PAM = human M1 muscarinic receptor positive allosteric modulators, primary screen, CHO-K1 cells, Fluo-8 calcium fluorescence, 1536-well | Muscarinic acetylcholine receptor M1 (Homo sapiens), P11229 | CHO-K1 hM1, ACh EC20; 0% = ACh EC20, 100% = maximal ACh | activation, % at 3 µM | hit rate 0.088% among 360,000; in the data active means activation above about 19%, passing the limit was not always enough
CHO-K1 Ca PAM = nonselective calcium activators in parental CHO-K1 cells, primary screen, counter-screen for M1 PAM project, cell-based, Fluo-8 calcium fluorescence, full deck, 1536-well | AID 602247, 2012 | hit rate 0.02% among 360,000 | activation, % at 3 µM | ATP EC20; 0% at ATP EC20, 100% at ATP max;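 active means activation above the run cutoff, the mean activation of all test compounds plus 3 SD, cut at about 40% in these data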;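 further: peak over basal fluorescence ratio in a 140 s read after ATP addition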
M1 ag parental = counter-screen for M1 agonists: effect in parental CHO-K1 cells; Fluo-8 calcium fluorescence; scaled to maximal ATP response, vehicle zero; activation, % at 3 µM; hit rate 0.48% among 360,000; AID 602248, 2012; in the data active means activation above about 15%;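 further: untransfected CHO-K1 host cells lacking M1 receptor as counterscreen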
Numbers stand for hits; n = inactive. Compounds with a hit are over-represented: about 2.4% of the library has one in this group of screens.

SMILES	M1 antag	CHRM1 agonist	CHO-K1 Ca antag	M1 PAM	CHO-K1 Ca PAM	M1 ag parental
Cc1cccc(C(=O)NCC(=O)OCC(=O)c2cc(C)n(CC3CCCO3)c2C)c1 (stereo unspecified)	n	n	n	n	n	17
COCCN1C(=O)/C(=C/c2ccc(N3CCCC3)cc2C)SC1=S	31.2	n	n	n	n	n
COCc1ccc(CN2CCCCC2C(=O)Nc2ccc(Oc3ccccc3)nc2)o1 (stereo unspecified)	47	n	n	n	n	n
CC[n+]1c(/C=C/N(C)c2ccccc2)n(-c2ccccc2)c2ccc(-c3nc4ccccc4s3)cc21	98	n	34	n	n	n
CCN(CC(=O)Nc1c(F)cccc1F)C(=O)c1cc(-c2cccs2)nn1-c1ccccc1	36	n	n	n	n	n
O=C(N[C@H]1C/C=C\C[C@@H](CC(=O)N(CCO)Cc2ccccc2)C(=O)NC[C@H](c2ccccc2)OC1=O)OCC1c2ccccc2-c2ccccc21	n	n	n	n	n	n
CCCCN(C)C(=O)c1sc(=O)n(Cc2c(C)cccc2C)c1C	n	n	n	n	n	n
CCN(CC)CCOC(=O)C1(c2ccccc2)CCCC1	99.8	n	n	n	n	n
O=S(=O)(c1ccc(Cl)nc1)N1CCC(Cc2ccccc2)CC1	n	n	n	n	n	n
Nc1nc(N)c(Br)c(Nc2ccc(Cl)c(Cl)c2)n1	n	n	n	n	n	n
O=[N+]([O-])c1ccc(Cl)c(C[n+]2cccc3ccccc32)c1	n	n	n	n	n	n
Cc1cccc(Nc2nc(N)nc(CN3CCN(Cc4ccc5c(c4)OCO5)CC3)n2)c1	21	n	n	n	n	n
Cc1ccccc1OCCn1cc(C(=O)C(=O)N2CCOCC2)c2ccccc21	n	n	n	n	n	23
CC(C)CNC(=S)N1CCC(c2nc(-c3ccc(F)cc3)no2)CC1	33	n	n	n	n	n
O=C(COC(=O)c1cc(Br)ccc1Cl)NC1CCCC1	n	n	n	n	n	n
Cc1ccc(N(C)C(=O)N2CCN(S(=O)(=O)c3ccc(C)cc3)CC2)cc1	n	18.8	n	25.4	n	n
COc1cccc(NC(=O)CN(C)C(=O)c2cc(-c3ccc(F)cc3)nc3ccccc23)c1	27	n	n	n	n	n
CC1=CC(C)(C)N(C(=O)CCl)c2cc(C)ccc21	n	n	n	n	n	n
CC(C)CN1CCC(=O)N(CCOc2ccccc2)CC1	n	n	n	n	n	n
COCCC(=O)N1CCC(Oc2ccc(C(=O)N3CCC(N(C)C)C3)cc2)CC1 (stereo unspecified)	n	n	n	n	n	n
O=[N+]([O-])c1ccc(NC(=S)NCCc2ccc(F)cc2)cc1	33	n	38	n	n	n
Cc1ccc(S(C)(=O)=O)cc1C(=O)Nc1ccc(S(=O)(=O)Nc2nccs2)cc1	n	n	n	n	n	n
COc1ccccc1CN1C[C@@H]2C[C@@H](c3ccc(C)cc3)N3CCC[C@@]23C1=O	n	n	n	n	n	n
CCOc1cccc(NC(=O)C(Cc2cccs2)c2nn[nH]n2)c1 (stereo unspecified)	n	n	27	n	n	n
COc1ccccc1CNCc1ccc(OC)c2ccccc12	n	n	n	n	n	n
SMILES	M1 antag	CHRM1 agonist	CHO-K1 Ca antag	M1 PAM	CHO-K1 Ca PAM	M1 ag parental
CN1C[C@@H]2[C@@H]3C(=O)N(C)C(=O)[C@@H]3[C@](Cc3ccccc3)(C1=O)N2C(=O)c1ccc(Cl)cc1	n	n	n	n	n	n
FC(F)(F)c1cnc(N2CCCN(C(=S)Nc3ccccc3)CC2)c(Cl)c1	n	n	n	n	n	17
CC(C)[C@H](NC(=O)c1cccc(S(=O)(=O)N2CCOCC2)c1)C(=O)OCC(=O)Nc1cccc(Br)c1	n	19	n	n	n	n
CCOC(=O)[C@@H]1[C@H]2COc3ccccc3[C@@H]2N2C(=O)N(c3ccc(C(F)(F)F)cc3)C(=O)[C@@]12C	n	n	n	n	n	n
COc1ccc(N2CCN(C(=O)CN3CCN(C(c4ccccc4)c4ccccc4)CC3)CC2)cc1	65	n	n	n	n	n
O=C(CNC(=O)C1CCCCC1)Nc1cc(Cl)ccc1Cl	n	n	25	n	n	n
CCOC(=O)C(=O)N(C)c1c(CC)nc2c(OCc3cc(Cl)cc(Cl)c3)cccn12	n	n	28.8	n	n	n
CC(C)NC(=O)C1(C)CCCCN1Cc1ccc(OCc2ccccc2)cc1 (stereo unspecified)	n	n	n	n	n	n
O=S(=O)(c1ccc2c(c1)OCCCO2)N1CCNCC1	n	n	n	n	n	n
CC(NC1CCN(Cc2ccccc2)CC1)c1ccc(F)cc1 (stereo unspecified)	34.4	n	n	n	n	n
Cc1ccc(C(=O)NCc2ccc(Cl)cc2)cc1S(=O)(=O)N1CCCCC1	n	n	n	n	n	n
COc1cc(F)ccc1-c1cc(C(=O)Nc2ccc(NC(C)=O)cc2)[nH]n1	n	n	n	n	n	n
CN(C)C(=O)COn1c(SCC(=O)N(C)C)nc2ccccc2c1=O	n	n	n	n	n	n
COc1ccc(/C=N/NC(=O)c2nc(-c3ccccc3)cc(-c3ccccc3)n2)cc1	n	n	n	n	n	n
COc1ccc(OCC(=O)NC(=S)Nc2ccc3c4c(cccc24)CC3)cc1	n	n	n	n	n	22
CC(=O)Nc1ccc(CN2CCN(C3CCCCC3)C(CCO)C2)cc1 (stereo unspecified)	23.9	n	n	n	n	n
O=C(c1ccccc1Oc1ccc([N+](=O)[O-])cc1)N1CCOCC1	n	n	24.5	n	n	n
CCCCOc1ccc(C2=CSC3=NCCN23)cc1[N+](=O)[O-]	59.0	n	n	n	n	n
CCCNS(=O)(=O)c1cccc(C(=O)OCc2cc(=O)oc3cc(OC)ccc23)c1	n	n	n	n	n	16
CCOC(=O)C1CCCN(C/C=C/c2ccccc2[N+](=O)[O-])C1 (stereo unspecified)	28	n	n	n	n	n
